Potency data for 40 molecules are collected here from PubChem BioAssay (NCATS).

Records with an inconclusive call do not appear. A call without a number means that no potency is given here. Activity calls are given as the source filed them. Calls come from the whole dose curve.

Bile acid receptor (Homo sapiens), sequence (Q96RI1 whole entry, looked up): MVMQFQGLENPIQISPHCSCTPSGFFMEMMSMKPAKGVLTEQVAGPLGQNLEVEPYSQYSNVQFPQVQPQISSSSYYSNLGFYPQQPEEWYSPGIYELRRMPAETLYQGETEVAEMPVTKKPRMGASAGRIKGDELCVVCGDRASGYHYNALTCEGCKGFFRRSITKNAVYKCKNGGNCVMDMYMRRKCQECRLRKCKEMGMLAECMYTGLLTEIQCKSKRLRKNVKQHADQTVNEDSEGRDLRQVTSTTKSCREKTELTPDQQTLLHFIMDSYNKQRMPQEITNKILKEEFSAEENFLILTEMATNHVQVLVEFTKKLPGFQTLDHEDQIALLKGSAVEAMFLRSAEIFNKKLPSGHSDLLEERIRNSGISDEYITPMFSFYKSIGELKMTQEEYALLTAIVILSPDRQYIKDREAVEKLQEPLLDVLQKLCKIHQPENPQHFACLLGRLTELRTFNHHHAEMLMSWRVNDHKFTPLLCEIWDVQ

In this assay the target is Bile acid receptor (Homo sapiens) (UniProt Q96RI1). Kind of assay: qHTS assay for small molecule antagonists of farnesoid X receptor signaling (AID 588526). The settings on record: HEK293T FXR-UAS-bla, beta-lactamase ratio, antagonist mode; series mostly up to 76.7 µM. The source says:
NIH Chemical Genomics Center [NCGC] U.S. Environmental Protection Agency [EPA] National Institutes of Environmental Health Sciences [NIEHS] National Toxicology Program [NTP] NCGC Assay Overview The farnesoid-X-receptor (FXR), a nuclear hormone receptor is highly expressed in liver, intestine, kidney and adrenal cortex. Natural ligands of FXR are the bile acids (Cholic acid, Chenodeoxy cholic acid etc). It is an important regulator of diverse metabolic pathways, including the bile acid homeostasis, lipid and glucose metabolisms. FXR regulates the expression of target genes by binding either as a monomer or as a heterodimer with RXR (retinoid X receptor). As FXR regulates a large number of target genes involved in bile acid, lipoprotein and glucose metabolisms, it is a potential pharmacological target for bile acid and lipid disorders. Thus screening environmental chemicals on FXR signaling can be used for the studies focused on metabolic syndrome, hepatic and intestinal toxicity etc.
NCGC Assay Protocol Summary Using a beta-lactamase reporter-gene under control of Farnesoid X receptor (FXR) response element, a cell-based assay [GeneBLAzer FXR-UAS-bla assay developed by Invitrogen] was used to measure FXR ligands signaling. GeneBLAzer FXR-UAS-bla HEK293T cells were used with assay medium containing 10% dialyzed FBS. The assay was performed in clear bottom black Greiner 1536-well plates. Guggulsterone were used in the screen as the positive control. Library compounds were measured for their ability to inhibit the reporter gene activity. Compounds were screened in a titration series in 1536-well format. The fluorescence intensity (405 nm excitation, 460/530 nm emission) was measured using an EnVision plate reader. Data was normalized relative to Chenodeoxycholic acid (50 uM, 100%), and DMSO only wells (basal, 0%). Concentration-response titration points for each compound were fitted to the Hill equation yielding concentrations of half-maximal inhibition (IC50) and maximal response (efficacy) values. qHTS protocol for FXR beta-lactamase assay in antagonist mode [Step] [Parameter] [Value] [Description] 1. Reagent; 5 uL; 5000 cells/well 2. Incubation; 37 C for 5-7 hrs 3. Compounds; 23 nL; 0.59 nM to 92 uM 4. Controls (Guggulsterone, FXR antagonist); 23 nL, - One column of dose response, start 200 uM, 1:2 dilutions in duplicates 5. Agonist (Stimulator); 1uL; Chenodeoxycholic acid at 100 uM and 50 uM final concentrations 6. Incubation; 37 C for 16 hrs 7. Detection reagent; 1 uL of CCF4-dye 8. Incubation; RT for 2 hrs 9. Detection; Fluorescence; Envision plate reader
For the molecule `CCC/C(=N\OCC)C1=C(O)CC(O)(CC(C)S(=O)(=O)CC)CC1=O` (stereo not given), the Potency entry was “inactive”.

With `CSc1ccc(Cl)cc1`, the Potency result was “inactive”.

`C/C=C/C/C=C\CCCCCCCCOC(C)=O`: the Potency result is “inactive”.

`CC(C)=CCC[C@@H](C)[C@H]1CC[C@@]2(C)C3=C(CC[C@]12C)[C@@]1(C)CC[C@H](O)C(C)(C)[C@@H]1CC3`: the Potency entry is “inactive”.

Take `O=C(O)CN(CCCN(CC(=O)O)CC(=O)O)CC(=O)O`: the Potency entry is “inactive”.

As to `Oc1ccc2ccccc2c1N=Nc1ccccc1`, the Potency result was “inactive”.

Consider `CCc1c(C(=O)O)c(=O)cnn1-c1ccc(Cl)cc1`, for which the Potency entry was “inactive”.

As for `C=C(C)C(=O)OCC(CC)(COC(=O)C(=C)C)COC(=O)C(=C)C`, the Potency entry is “inactive”.

In the case of `CN(C)c1nc(=O)n(C2CCC(O)CC2)c(=O)n1C` (stereo not given), the Potency entry was “inactive”.

For `CNc1nc(=O)n(C2CCC(O)CC2)c(=O)n1C` (stereo not given), the Potency result is “inactive”.

Turning to `O=C1CCC(C2CCCCC2)CC1`, the Potency result is “inactive”.

For the molecule `Cl[Si](Cl)(Cl)c1ccccc1`, the Potency entry is “inactive”.

`O=C(OCCOCCOC(=O)c1ccccc1)c1ccccc1`: the Potency entry is “inactive”.

Turning to `OCC(CO)(CO)COCC(CO)(CO)CO`, the Potency result is “inactive”.

For the molecule `CCCCCCCC[Si](Cl)(Cl)Cl`, the Potency result was “inactive”.

For the molecule `CCc1cccc(C)c1N(C(=O)CS(=O)(=O)O)[C@@H](C)COC`, the Potency result is “inactive”.

Consider `CC(C)C(=O)OCC(C)(C)C(O)C(C)C` (stereo not given), for which the Potency result was “inactive”.

As to `NCCCCCCCCCCCC(=O)O`, the Potency entry is “inactive”.

Take `OCc1cccc(Oc2ccccc2)c1`: the Potency result was “inactive”.

On to `CC(C)(C)c1cccc(C(C)(C)C)c1O`, for which the Potency entry is “inactive”.

As to `Cc1ccc(N)c(S(=O)(=O)O)c1`, the Potency entry is “inactive”.

As for `CCCCCCCCCCCC[N+](C)(C)[O-]`, the Potency entry is “inactive”.

`O=S(=O)(O)c1cc(S(=O)(=O)O)c2c(N=Nc3ccccc3)c(O)ccc2c1`: the Potency entry was “inactive”.

Take `BrC1CCC(Br)C(Br)CCC(Br)C(Br)CCC1Br` (stereo not given): the Potency result is “inactive”.

Turning to `Cn1c(=O)[nH]c(=O)n(C2CCC(O)CC2)c1=O` (stereo not given), the Potency result is “inactive”.

With `CC1(C)C(=O)N(Br)C(=O)N1Br`, the Potency result was “inactive”.

Take `COc1ccc(OC)c(OC)c1`: the Potency result was “inactive”.

Turning to `CNc1nc(=O)n(C2CCCCC2)c(=O)n1C`, the Potency entry was “inactive”.

On to `C1=C/CC/C=C/CC/C=C/CC/1`, for which the Potency result is “inactive”.

For the molecule `O=c1[nH]sc2ccccc12`, the Potency was 44.7 µM (active).

For `CCCCC(CC)COP(=O)(O)OCC(CC)CCCC` (stereo not given), the Potency entry is “inactive”.

For `CCCN(CCC)c1c([N+](=O)[O-])cc(C(F)(F)F)c(N)c1[N+](=O)[O-]`, the Potency entry is “inactive”.

Take `COC(=O)c1c(Cl)nn(C)c1S(=O)(=O)NC(=O)Nc1nc(OC)cc(OC)n1`: the Potency entry was “inactive”.

With `OC1CCC(C2CCCCC2)CC1` (stereo not given), the Potency entry is “inactive”.

In the case of `CCCCOCC(C)OCC(C)O` (stereo not given), the Potency result is “inactive”.

For the molecule `Cn1c(=O)[nH]c(=O)n(C2CCCCC2)c1=O`, the Potency entry is “inactive”.

As to `CCOCCOCCOC(C)=O`, the Potency result was “inactive”.

For the molecule `O=C(O)CCCCCCC(=O)O`, the Potency result was “inactive”.

Take `CCCCCCCCCCCCCCCCCCN`: the Potency entry was “inactive”.

Turning to `CCOC(=O)NCCOc1ccc(Oc2ccccc2)cc1`, the Potency result is “inactive”.
